Source: PubChem (Milwaukee Institute for Drug Discovery)
Cy5 interf NS3h = enhances or quenches Cy5 fluorescence in NS3h assay; Cy5-dT15 DNA with NS3h, fluorescence interference; actives lie on both sides; signal over control mean, under 1 quenches; fluorescence interference ratio at 100 µM; actives 6% (n = 16,000); AID 720488;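 active = compound fluorescence over control fluorescence at most 0.8, a quencher, or at least a set upper limit, an enhancer; inactive = ratio between 0.8 and the set upper limit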
HCV NS3h FP = hepatitis C NS3 helicase inhibition, primary screen; NS3h Cy5-dT15 DNA binding, fluorescence polarization; inhibition, % at 100 µM; actives 1.6% (n = 16,000);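 active = inhibition above the average over every tested compound plus 3 SD, cut at about 40% in these data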
NS3h confirm = confirmation of hepatitis C virus NS3 helicase inhibitors | AID 720485 | shares compounds with HCV NS3h FP | actives 20% (n = 240) | NS3h binding to Cy5-dT15 DNA, fluorescence polarization | inhibition, % at 100 µM;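 active = percent inhibition of 50% or more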
SSB FP counter = E. coli SSB-DNA binding inhibition, NS3h counter-screen. shares compounds with HCV NS3h FP. E. coli SSB binding Cy5-dT15, fluorescence polarization. inhibition, % at 100 µM. actives 40% (n = 240);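 active = inhibition of at least 50%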;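 also: displacers lower Cy5 polarization so higher inhibition means more SSB displaced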
Target sequence (P0AGE0 whole entry, looked up): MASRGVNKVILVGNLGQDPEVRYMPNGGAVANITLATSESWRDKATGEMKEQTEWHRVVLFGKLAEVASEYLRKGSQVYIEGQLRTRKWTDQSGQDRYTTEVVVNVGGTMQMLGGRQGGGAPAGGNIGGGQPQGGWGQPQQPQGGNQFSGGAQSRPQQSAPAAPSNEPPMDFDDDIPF
Cy5 SSB fluor CB = enhances or quenches Cy5-DNA fluorescence with E. coli SSB. Cy5-dT15/E. coli SSB fluorescence interference; actives lie on both sides. shares compounds with HCV NS3h FP. actives 8% (n = 240). AID 720487. fluorescence interference ratio at 100 µM;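 active = fluorescence interference ratio at or above 1.2, signal boosting, or at or below 0.8, signal quenching; inactive = ratio between 0.8 and 1.2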;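 also: ratio of compound well signal to mean negative control signal so 1 means no effect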
Cy5 interf conf = Cy5 fluorescence interference, confirmation counter-screen; shares compounds with HCV NS3h FP; Cy5-dT15 DNA/NS3h fluorescence interference counterscreen; fluorescence interference ratio at 100 µM, hits read low; actives 44% (n = 240); AID 720489;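 active = fluorescence interference ratio at or below 0.8 quencher or at or above a set limitenhancer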;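 also: ratio of compound fluorescence to mean of negative controls so 1 means no interference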
* marks the source's active call; other numbers are inactive results; nt = not tested or not shown. Only some compounds are listed: those with a hit (about 7.6% of all), similar ones and a draw of the others.

SMILES	Cy5 interf NS3h	HCV NS3h FP	NS3h confirm	SSB FP counter	Cy5 SSB fluor CB	Cy5 interf conf
COc1ccc(C2=Cc3cc(OC)c(OC)cc3S(=O)(=O)O2)cc1OC	0.938	5.6	nt	nt	nt	nt
Cc1cc(C)cc(N2C(=O)NC(=O)/C(=C\c3ccc(I)o3)C2=O)c1	1.1	46.3*	39.4	91.5*	1.03	1.01
CC(=O)Nc1ccc(-c2nc3ccc(-c4ccc5nc(-c6ccc(NC(C)=O)cc6)oc(=O)c5c4)cc3c(=O)o2)cc1	1.01	55.6*	4.4	46.6	0.974	1.01
N#C/C(=C\c1ccc(-c2ccccc2)o1)C(=O)Nc1ccc(F)cc1	1.06	22.2	nt	nt	nt	nt
COCCNC(=O)c1ccc(Cl)c([N+](=O)[O-])c1	1.07	4.4	nt	nt	nt	nt
C=CCc1cccc2cc(C(=O)Nc3cccc4c3C(=O)c3ccccc3C4=O)c(=O)oc12	0.942	58.4*	-0.8	-3.2	1	1
Nc1nnc(SCC(=O)Nc2ccccc2[N+](=O)[O-])s1	0.948	2.9	nt	nt	nt	nt
Cc1c(C=O)cc2c(c1C)OC1(C=C2)N(C)c2ccccc2C1(C)C (stereo not drawn)	1.04	-0.7	nt	nt	nt	nt
Cc1ccc(-c2nnc(SCC(=O)Nc3ccc(F)cc3)o2)cc1	0.869	61.9*	40.4	32.0	0.999	0.851
O=C1N/C(=N/N=C\c2ccccc2O)SC1Cc1ccc(Cl)cc1 (stereo not drawn)	1.05	9.0	nt	nt	nt	nt
CCOc1ccc(NC(=O)CN(c2cccc(Br)c2)S(=O)(=O)c2ccccc2)cc1	0.94	12.5	nt	nt	nt	nt
O=C(Nc1ccc(Cl)c(Cl)c1)Nc1nnc(-c2ccc([N+](=O)[O-])cc2)s1	1.05	2.9	nt	nt	nt	nt
O=C1c2ccccc2-c2onc3ccc(N4CCCCC4)c1c23	1.11	51.6*	24.5	70.9*	1.22*	0.794*
O=c1[nH]c(=S)n(-c2ccccc2F)c(O)c1C=C1C=CC=N1	0.575*	113.7*	47.8	127.9*	0.738*	0.598*
O=C(NCc1cccnc1)c1c(Cl)cccc1Cl	1.06	2.7	nt	nt	nt	nt
O=C(O)c1cc(-c2ccc(/C=C3/Sc4ccccc4C3=O)o2)ccc1O	0.974	110.1*	60.5*	102.4*	0.836	0.686*
COc1ccc(C(=O)Nc2ccccc2)cc1NC(=O)c1ccccc1C	1.02	4.7	nt	nt	nt	nt
